Source: PubChem BioAssay
An excerpt weighted towards active compounds, which were near 5.4% of everything screened.
Exocytosis inh = LAMP-1 surface exposure blockers, TALL-104 cells – cell-based, flow cytometry, MLPCN library, primary screen; TALL-104 LAMP-1 surface exposure; cells stimulated with thapsigargin and PMA; inhibition, % at 10 µM; AID 651702, 2012; actives 0.66% (n = 360,000);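 active = inhibition above about 55%, limit read from the data; inconclusive = no clear call, values can overlap the other calls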
PfM18AAP inh = PfM18AAP inhibitors, malaria aminopeptidase, primary screen, biochemical, QFRET, recombinant enzyme; M18 aspartyl aminopeptidase (Plasmodium falciparum 3D7); H-Glu-NHMec fluorogenic cleavage; inhibition, % at 7.35 µM; actives 1.2% (n = 290,000); AID 1822, 2009;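 active = inhibition above the campaign mean inhibition over all tested compounds plus 3 SD, cut at about 28% in these data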;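 note: 0% = plate median of test compound wells and 100% = 2 mM ZnCl2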
JMJD2C inh = inhibitors of GASC-1 histone demethylase, primary screen, biochemical, fluorescence, DELFIA europium; Lysine-specific demethylase 4C (Homo sapiens), Q9H3R0; GST-JMJD2C(1-420) H3K9me3 demethylation; inhibition, % at 2.35 µM; actives 0.069% (n = 330,000); AID 2099, 2009;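 active = more than half of a compound's replicate wells show inhibition beyond 50%, single wells judged on their own value; inconclusive = some, but no more than half, of replicates pass 50% inhibition; inactive = no replicate passes 50% inhibition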;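 note: signal counts dimethyl H3K9 product captured on neutravidin plate; 0% = median of DMSO wells and 100% = 0.3 times that DMSO median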
Target sequence (Q9H3R0 1-420 limits assumed): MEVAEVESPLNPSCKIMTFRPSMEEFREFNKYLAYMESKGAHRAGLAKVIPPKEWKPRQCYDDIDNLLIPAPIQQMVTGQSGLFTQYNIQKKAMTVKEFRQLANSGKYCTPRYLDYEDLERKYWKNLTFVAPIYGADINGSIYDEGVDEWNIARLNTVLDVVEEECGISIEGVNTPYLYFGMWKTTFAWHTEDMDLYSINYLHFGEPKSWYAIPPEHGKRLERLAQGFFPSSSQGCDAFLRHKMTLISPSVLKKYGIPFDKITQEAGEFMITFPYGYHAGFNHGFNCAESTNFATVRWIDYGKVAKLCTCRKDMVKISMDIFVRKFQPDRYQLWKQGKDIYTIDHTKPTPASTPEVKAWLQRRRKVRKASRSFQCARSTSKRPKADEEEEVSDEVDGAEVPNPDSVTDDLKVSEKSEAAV
beta cell repl = inducers of MIN6 beta-cell proliferation, primary screen, ATP luminescence, uHTS; MIN6 cells proliferation, ATPlite luminescence, 48 h; cells starved in 0.2% serum; 100% = growth in 10% serum; actives 0.29% (n = 330,000); proliferation, % at 10 µM; AID 2380, 2010;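 active = compounds whose signal lies at least 3.5 SD above the mean of all wells on their plate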;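 note: 0% = DMSO-treated cells in low-serum medium and 100% = 10% serum control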
SMARCA2 act = SMARCA2 (BRM) function activators, primary screen, cell-based, luminescence, high throughput. actives 1% (n = 370,000). AID 652017, 2013. activation, % at 9.1 µM. MG213 cells, MMTV-luciferase reporter, dexamethasone, overnight; in the data active = activation above about 7.8%;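 note: 0% = vehicle wells and 100% = reference activator wells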
ALR H2O2 inh = inhibitors of human ALR sulfhydryl oxidase, primary screen, biochemical, H2O2 detection, HRP-luminol luminescence, single point; FAD-linked sulfhydryl oxidase ALR (Homo sapiens), P55789; purified ALR, DTT oxidation; inhibition, % (test concentration not listed); actives 3.8% (n = 290,000); AID 485317, 2010;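 active = mean replicate inhibition above about 79%, with every replicate also reaching it, limit read from the data; inconclusive = only one of the two criteria met; inactive = mean below limit and not every replicate reaching it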
* hit, by the source's call; ? = inconclusive; . = no result given.

SMILES	Exocytosis inh	PfM18AAP inh	JMJD2C inh	beta cell repl	SMARCA2 act	ALR H2O2 inh
CCc1nnc(NC(=O)CSC(=S)N2CCOCC2)s1	-2.5	-3.1	1.9	2.1	-0.3	-7.2
COC(=O)c1cc(-c2ccc(C(C)=O)cc2)c(=O)n2c1CCC2	.	.	.	.	-0.2	.
COc1cccc(CNC(=O)Cn2nc(C)c([N+](=O)[O-])c2C)c1	2.1	-1.7	-4.7	0.4	-0.3	-7.9
Cc1cc(N/N=C/c2ccc(O)cc2)c2cccc(C)c2n1	31.2	15.0	-0.9	-4.1	3.8	99.5*
CCN(C(=S)Nc1cc(S(=O)(=O)N2CCOCC2)ccc1Cl)c1cccc2ccccc12	60.6*	1.6	7.6	0.0	-1.4	.
CC(Oc1ccccc1)C(=O)N1CCN=C1SCc1ccccc1 (configuration not stated)	1.2	2.8	3.3	-0.6	-4.1	1.2
CC(=O)C1=C(O)C(=O)N(c2ccc(O)cc2)C1c1ccc(Cl)cc1 (configuration not stated)	1.7	4.8	1.1	-0.2	-0.7	81.0*
CC(C)C(=O)NNc1ccccc1	6.2	3.9	6.1	0.0	0.8	42.3
N#Cc1c(NC(=O)CSc2nc(N)cc(=O)[nH]2)sc2c1CCCCCC2	-4.8	-1.1	1.3	-2.2	-4.2	3.8
COC(=O)C(C(=O)OC)C(CC(=O)c1ccc(C)cc1)c1cc(OC)c(OC)c(OC)c1 (configuration not stated)	-3.9	1.6	10.1	0.2	0.6	97.4*
COc1ccc(C2c3[nH]c4ccccc4c3C[C@H]3C(=O)N(CCCO)CC(=O)N23)c(OC)c1 (some centres not stated)	2.5	-5.7	20.5	-3.8	-3.1	98.8*
COc1ccc(C2c3[nH]c4ccccc4c3C[C@H]3C(=O)N(CCCO)CC(=O)N23)cc1OC (some centres not stated)	2.5	1.6	1.8	-3.4	-1.6	-9.6
O=C(NCc1cccnc1)/C(=C\c1ccc(-c2cccc(Cl)c2)o1)S(=O)(=O)c1ccccc1	90.5*	-4.2	3.8	.	-2.0	-3.2
C/C(CCc1oc2c(Br)cc(Br)cc2c1-c1ccc(C)o1)=N\O	82.7*	-0.3	4.0	-4.6	0.3	8.3
Cc1ccc(C(=O)c2no[n+]([O-])c2C(=O)c2ccc(C)cc2)cc1	67.6*	2.5	1.9	-5.7	0.8	47.6
Cc1ccc(-n2c(SCC(=O)c3ccc(O)c(O)c3)nnc2-c2ccccc2)cc1	.	.	.	.	-5.8	.
Nc1nc(-c2ccccc2)cn1/N=C/c1ccccc1	-3.0	1.5	-4.9	-1.5	1.8	16.9
Cn1nc(C(C)(C)C)cc1C(=O)Sc1cccc(Br)c1	43.7	-5.6	1.3	-4.0	-4.5	98.6*
Cc1cccc(C)c1-n1c(C)cc(/C=C2\NC(=O)NC2=O)c1C	-1.3	5.2	1.3	-1.1	-2.4	61.2
COc1ccc(-c2csc(NC(=O)CSCC(=O)Nc3cc(C)on3)n2)cc1OC	-5.0	.	2.4	-2.0	-0.5	99.2*
CCOC(=O)C1=C(C)N=c2sc(=Cc3ccc(OCC(=O)O)cc3)c(=O)n2C1c1ccc(Cl)cc1 (configuration not stated)	9.3	.	.	.	-1.5	.
CCOC(=O)c1c(NC(=O)C2C3C=CC(C3)C2C(=O)O)sc2c1CCC(C)C2 (configuration not stated)	8.4	5.5	5.9	-0.7	-5.0	95.3*
COc1ccc(-c2nc3c(C)cc(Br)cn3c2Cc2cccc(F)c2)cc1OC	1.5	.	.	.	-0.3	.
CCOC(=O)c1sc(N2C(=O)C(O)=C(C(=O)c3ccco3)C2c2cccc(Cl)c2)nc1C (configuration not stated)	-23.7	6.7	7.4	-3.3	0.0	.
CCOc1ccc(CSC(=N)N)cc1[N+](=O)[O-]	-4.1	-4.5	4.8	-4.8	0.9	98.0*
COc1ccccc1OCC(=O)N1CCCC(Nc2ccc(F)c(F)c2)C1 (configuration not stated)	1.0	4.1	-0.1	6.7	0.1	40.7
Cc1ccc(S(=O)(=O)CCSc2cccc(C(=O)Nc3ccccc3C(=O)O)c2)cc1	10.4	-5.8	-5.5	0.0	-3.8	98.7*
Cc1cccc(OCC(=O)Nc2cc(NC(=O)COc3cccc(C)c3C)cc(C(=O)O)c2)c1C	7.4	1.0	12.2	-3.9	1.9	80.4*
